# From PubChem BioAssay
# CHT block: inhibitors of human choline transporter CHT; CHT-expressing cells, membrane potential dye, choline response; active compounds read low; B-score at 10 µM; 0.86% of 310,000 active; AID 488975;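 active = B-score over 3 SD under the library average, and starting fluorescence ratio not unusually high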;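 also: choline stimulus applied at its EC90 after an EC20 pre-addition; B-score computed on integrated fluorescence ratio after choline addition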
# Target sequence (Q9GZV3 whole entry, looked up): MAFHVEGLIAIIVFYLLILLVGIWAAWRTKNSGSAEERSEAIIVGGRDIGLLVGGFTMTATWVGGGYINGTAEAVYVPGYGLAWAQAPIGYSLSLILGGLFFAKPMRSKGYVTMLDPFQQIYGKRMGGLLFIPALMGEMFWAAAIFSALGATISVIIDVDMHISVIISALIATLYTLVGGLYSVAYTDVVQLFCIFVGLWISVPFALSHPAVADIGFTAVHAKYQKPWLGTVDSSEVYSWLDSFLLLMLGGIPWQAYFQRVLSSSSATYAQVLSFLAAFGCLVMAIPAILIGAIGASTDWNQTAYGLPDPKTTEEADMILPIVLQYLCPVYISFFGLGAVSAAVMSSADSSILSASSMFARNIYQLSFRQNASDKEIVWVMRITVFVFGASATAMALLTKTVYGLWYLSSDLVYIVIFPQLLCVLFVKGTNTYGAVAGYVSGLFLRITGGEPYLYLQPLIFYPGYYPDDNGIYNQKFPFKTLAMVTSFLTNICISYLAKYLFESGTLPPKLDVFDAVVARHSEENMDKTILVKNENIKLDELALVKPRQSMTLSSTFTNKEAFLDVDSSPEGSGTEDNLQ
# CHT PAM: allosteric activators of human choline transporter CHT; Q9GZV3; CHT-expressing cells, membrane potential dye, choline EC20; active compounds read high; LV-AA mutant CHT in HEK293 cells; B-score at 10 µM; 0.49% of 310,000 active;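 active = initial fluorescence not abnormally high and integrated response B-score, plate-corrected, over 3 SD above library mean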
# AI-2 QS mod: modulators of Vibrio harveyi AI-2 quorum sensing system | Vibrio harveyi JMH597 AI-2 luminescence/OD600 ratio, 9 h; active compounds read low; strain lacks LuxN and CqsS sensors; 0 = neutral-control median | activity change, % at 7.5 µM | 0.4% of 300,000 active | AID 2094; in the data active = activity change below about -75%, passing the limit was not always enough;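 also: luminescence divided by OD600 gain over 9 h not by final OD600 alone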
# ALR H2O2 inh: blocks human ALR sulfhydryl oxidase activity | P55789 | purified ALR, DTT oxidation, H2O2 HRP-luminol luminescence | inhibition, % (concentration not given with the values) | 3.8% of 290,000 active;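 active = mean replicate inhibition above about 79%, with every replicate also reaching it, limit read from the data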
# PREPL inhibitor: inhibitors of human prolyl oligopeptidase-like enzyme PREPL; recombinant PREPL, fluorescence polarization activity-based probe; inhibition, % at 5.96 µM; AID 2751; 0.68% of 320,000 active; Q4J6C6; in the data active = inhibition above about 43%;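 also: 0% = enzyme with DMSO and 100% = wells lacking enzyme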
# The depositor's hits bear a star; i = inactive; . = not tested or not shown. Shown are actives, neighbours in structure and some others; about 5% of the full set was active somewhere.
SMILES,CHT block,CHT PAM,AI-2 QS mod,ALR H2O2 inh,PREPL inhibitor
O=C1NC(=S)S/C1=C\c1ccc(SCc2ccco2)o1,i,i,.,99*,29
CCN(CC)S(=O)(=O)N1CCN(S(=O)(=O)N2CCOCC2)CC1,i,i,19,-8,3
CCN(CC)C(=S)SCc1csc(CC(=O)Nc2ccccc2C)n1,i,i,25,2,4
COc1ccc2c(c1)c(=O)cc(-c1ccccc1)n2C,i,i,23,-1,0
CCCCc1nnc(NC(=O)COc2ccc3c(C)cc(=O)oc3c2)s1,i,i,8,.,18
CCCCCCC1CC(C)(C(=O)CNc2nncs2)OC1=O (centres undefined),i,i,-76*,.,-5
CC1(C(=O)N2CCN(Cc3ccccc3Cl)CC2)CC1(Cl)Cl (centres undefined),i,i,5,-5,3
CCOC(=O)c1ccc(CSC(=N)N)o1,i,i,30,99*,6
COc1cc(O)c(C(CCN2CCCCC2)c2cc(OC)c(OC)c(OC)c2)c(OC)c1 (centres undefined),i,i,7,.,26
CC(C)C(NC(=O)CN(c1ccc2c(c1)OCCO2)S(=O)(=O)c1ccccc1)C(C)C,i,i,-2,-23,-2
COC(=O)c1ccc(S(=O)(=O)NNC(=O)c2ccc(S(=O)(=O)N3CCCCC3)cc2)cc1,i,i,20,45,2
Cc1cc(NC(=O)c2ccccc2)c(Cl)cc1N,.,.,5,.,.
C=CCN1CCc2cc(O)c(O)cc2C(c2ccccc2)C1 (centres undefined),i,i,.,98*,8
CCCn1cc(CN2CCC(Oc3ccc(C(=O)N4CCCC4)cc3)CC2)c(C)n1,i,i,11,-11,-2
COc1ccc(-c2csc(N(CCCN(C)C)C(=O)c3ccc(F)cc3)n2)cc1,i,i,0,87*,-52
O=S(=O)(NCCO)c1ccc2c(c1)Cc1cc(S(=O)(=O)NCCO)ccc1-2,i,i,23,-21,0
Oc1ccc(CCNc2c3ccccc3nc3ccccc23)cc1O,i,i,14,99*,11
CCOc1ccc(Br)cc1CC(=O)O,i,i,15,-4,3
O=C(N=C1SC2CS(=O)(=O)CC2N1c1cc(Cl)ccc1Cl)C1CCCO1 (centres undefined),i,i,-28,-2,9
Cc1ccc(S(=O)(=O)N(CC(=O)Nc2ccccc2C(=O)O)c2ccccc2C)cc1,i,i,1,-2,-1
COc1ccc(/C=N\Nc2ccc([N+](=O)[O-])cc2)c(C(=O)O)c1OC,i,i,-4,98*,2
Cc1ccc(NC2CCCN(C(=O)CCN3CCCCO3)C2)cc1C (centres undefined),i,i,2,98*,16
Cc1[nH]c2ccccc2c1/C=N/NC(=O)CNC(=O)c1ccco1,i,i,1,95*,-1
Cc1ccc(C(=O)NNC(=O)C2CC2)cc1Br,i,i,22,88*,-1
COc1ccc(C2NC(=O)c3sc(=S)n(-c4ccccc4)c3N2)cc1 (centres undefined),i,i,27,64,12
SMILES,CHT block,CHT PAM,AI-2 QS mod,ALR H2O2 inh,PREPL inhibitor
CS(=O)(=O)N1CCN=C1SCc1cccc(F)c1,i,i,8,81*,2
COc1cccc(/C=N/NC(=O)CNC(=O)c2cccnc2)c1O,i,i,5,92*,-6
Cc1ccc(-c2ccc(CCC(=O)O)n2-c2ccc(C(=O)O)cc2)cc1,i,i,19,97*,.
O=C(O)c1ccc(N/N=C2/CCSc3ccc(F)cc32)cc1,i,i,3,98*,15
Cc1ccc(C(=O)CSc2cc(C)[nH]c(=O)n2)cc1,i,i,30,99*,8
CC(C)C(NC(=O)CCNC(=O)c1ccc(C(C)(C)C)cc1)c1nc2ccccc2[nH]1 (centres undefined),.,.,.,0,11
CC1CC(C)CN(C(=O)CSc2nnc(N)s2)C1 (centres undefined),i,i,25,95*,-2
N#C/C(=C\c1cc2ccccc2nc1N1CCCCC1)C(N)=O,i,i,.,93*,4
CC1(C)Cc2c(sc3ncn(N)c(=N)c23)CO1,i,i,4,0,21
CCCC1CCC(=NNC(=O)CNc2ccc(OC)cc2)CC1 (centres undefined),i,i,7,47,24
Cc1noc(C)c1C(=O)Nc1nc2ccc(Cl)cc2s1,i,i,6,-8,-19
